The source of these data is PubChem BioAssay (NCATS).

Where “and” joins values, the source holds several entries; their conditions need not be identical. Identical values can stand only once. Results filed as inconclusive are left out. Calls of active or inactive are those of the source. Unless noted, the rule behind the calls is not given here.

Experiment [1] can be described thus: qHTS profiling of the MIPE4 collection as inhibitors of Plasmodium falciparum (3D7) proliferation (AID 743344).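 Note: scaled between DMSO vehicle wells and 0.29 µM artemisinin as full inhibition.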 The note with it: P. falciparum 3D7 in erythrocytes, SYBR Green DNA fluorescence, 72 h; at 28.5 µM. In short, it runs like this:
(§1)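 Erythrocytes infected with P. falciparum (0.3% parasitemia, 2.5% hematocrit) incubated with compounds 72 h at 37 C, 5% CO2. Lysis with saponin/Triton buffer containing SYBR Green I, overnight at room temperature in the dark; DNA fluorescence (485/535 nm) normalised to 0.29 uM artemisinin and DMSO.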

Experiment [2] in a line: qHTS profiling of the MIPE4 collection as inhibitors of Plasmodium falciparum (DD2) proliferation (AID 743345). The note with it: P. falciparum Dd2 in erythrocytes, SYBR Green DNA, 72 h; at 28.5 µM unless noted. In short, it runs like this:
as §1
In general terms: In qHTS, concentration-response curves come from the screen itself.

The nature of experiment [3]: qHTS profiling of the MIPE4 collection as inhibitors of Plasmodium falciparum (HB3) proliferation (AID 743347).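 Note: plate controls were DMSO vehicle wells for no effect and artemisinin wells for full effect.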 To be noted: P. falciparum HB3 in erythrocytes, SYBR Green DNA, 72 h; at 28.5 µM. In short, it runs like this:
as §1

The nature of experiment [4]: High-throughput drug toxicity screening in the BPDCN cell line Gen2.2 (AID 1224824).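 Note: cells exposed to compounds for 48 h before reading; 100% = DMSO and 0% = bortezomib.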 The note with it: Gen2.2 BPDCN cells; at 45.8 µM (top of the series). In short, it runs like this: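 Readout is ATP luminescence from Gen2.2 cells after two days of drug exposure in serum-containing medium at 37 °C. Values express percent activity, with vehicle defining full signal and 9.2 uM bortezomib defining zero.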

The nature of experiment [5]: qHTS Assay for Identifying Gametocytocidal Compounds (AID 743244; active = well fitted curve in the direction sought with a large enough effect;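 note: % is set by controls: 0 for no effect and ±100 for the full control effect; actives lower the fluorescent signal which means gametocytes are killed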). The note with it: P. falciparum 3D7 stage III-V gametocytes, alamarBlue, 72 h; max response: stronger effect = lower value. In short, it runs like this:
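3D7 gametocytes, stages III–V, 20,000/well; cpd 72 h, 37 °C/5% CO2; + alamarBlue 24 h; fluor. Ex 525/Em 598.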

A short description of experiment [6]: qHTS profiling of the MIPE4 collection as inhibitors of Plasmodium falciparum (DD2) proliferation (Rep 2) (AID 743346). To be noted: P. falciparum Dd2 in erythrocytes, SYBR Green DNA, 72 h; at 28.5 µM. In short, it runs like this:
as §1

Regarding `C[C@@H]1O[C@@H](O[C@@H]2C=C3CC[C@@H]4[C@@H](CC[C@]5(C)[C@H](c6ccc(=O)oc6)CC[C@@]45O)[C@@]3(C)CC2)[C@H](O)[C@H](O)[C@H]1O`, in experiment [1], the parasite growth, % of DMSO control came to 79%. The parasite growth remaining, % of DMSO control (lower = more inhibition) in experiment [2] was 94.6%. Also, the growth, % of control in experiment [3] was 94.5%. Besides, the cell viability, % of control (lower = more cytotoxic) in experiment [4] was 16.6%.
For `CC1(N2CCC(n3c([C@@H]4CCCNC4)nc4ccccc43)CC2)CCCCCCC1` the same measures were 5.01%, 11.2%, 6.13% and 17.2%.
With `CCCN1CCC[C@H](c2cccc(O)c2)C1`, the max response in experiment [5] is -8.29% (inactive) and 20.7% (inactive).
`O=C(N[C@H]1CN2CCC1CC2)c1ccc(Cl)cc1` came in with a parasite growth, % of DMSO control in experiment [1] of 89.4%. In addition, the parasite growth remaining, % of DMSO control (lower = more inhibition) in experiment [2] was 82.1%. Besides, in experiment [3], the growth, % of control was 71.8%. Besides, in experiment [4], the cell viability, % of control (lower = more cytotoxic) worked out at 126%.
`C[C@]12COC(=O)C[C@@H]1CC[C@@H]1[C@H]2CC[C@@]2(C)[C@H]1CC[C@]2(C)O` yielded a parasite growth, % of DMSO control in experiment [1] of 89.9%. In addition, the parasite growth remaining, % of DMSO control (lower = more inhibition) in experiment [2] is 96.6%. The molecule also returned a growth, % of control in experiment [3] of 93.7%. For the same molecule, the cell viability, % of control (lower = more cytotoxic) in experiment [4] stood at 122%.
On to `C=C1C[C@H]2[C@H]3CCC(=O)[C@@]3(C)CC[C@@H]2[C@@]2(C)C=CC(=O)C=C12`, for which, in experiment [1], the parasite growth, % of DMSO control was found to be 51.5%. Besides, in experiment [2], the parasite growth remaining, % of DMSO control (lower = more inhibition) was found to be 90.6%. The growth, % of control in experiment [3] amounted to 29%. For the same molecule, the cell viability, % of control (lower = more cytotoxic) in experiment [4] is 12.4%.
As to `CC(=Cc1csc(C)n1)[C@@H]1C[C@H]2O[C@@H]2CCC[C@H](C)[C@@H](O)[C@@H](C)C(=O)C(C)(C)[C@@H](O)CC(=O)O1`, in experiment [1], the parasite growth, % of DMSO control turned out to be 14.6%. For the same molecule, in experiment [2], the parasite growth remaining, % of DMSO control (lower = more inhibition) amounted to 16.1%. This molecule had a growth, % of control in experiment [3] of 12.9%. Also, the cell viability, % of control (lower = more cytotoxic) in experiment [4] turned out to be 50.1%.
In turn, `N#C[C@H](O[C@@H]1O[C@H](CO[C@@H]2O[C@H](CO)[C@H](O)[C@H](O)[C@H]2O)[C@H](O)[C@H](O)[C@H]1O)c1ccccc1` yielded a parasite growth, % of DMSO control in experiment [1] of 61.2%. Besides, the parasite growth remaining, % of DMSO control (lower = more inhibition) in experiment [2] is 17.6%. The growth, % of control in experiment [3] was 60.6%. Besides, the cell viability, % of control (lower = more cytotoxic) in experiment [4] came out at 180%.
As for `O=C(O)CNC(=O)c1c(O)c2ccccc2n(Cc2ccccc2)c1=O`, the parasite growth, % of DMSO control in experiment [1] was determined as 88%. Further, the parasite growth remaining, % of DMSO control (lower = more inhibition) in experiment [2] was 93.4%. For the same molecule, the parasite growth, % of control (lower = inhibition) in experiment [6] worked out at 75.1%. The same molecule showed a growth, % of control in experiment [3] of 105%. For the same molecule, the cell viability, % of control (lower = more cytotoxic) in experiment [4] stood at 256%.
Turning to `C[C@@H]1CC[C@@]2(OC1)O[C@H]1C[C@H]3[C@@H]4CC=C5C[C@@H](O[C@@H]6O[C@H](CO)[C@@H](O[C@@H]7O[C@@H](C)[C@H](O)[C@@H](O)[C@@H]7O)[C@H](O)[C@@H]6O[C@@H]6O[C@@H](C)[C@H](O)[C@@H](O)[C@@H]6O)CC[C@]5(C)[C@@H]4CC[C@]3(C)[C@@H]1[C@H]2C`, the parasite growth, % of DMSO control in experiment [1] is 57.2%. Moreover, the parasite growth remaining, % of DMSO control (lower = more inhibition) in experiment [2] came out at 52.8%. This molecule also registered a parasite growth, % of control (lower = inhibition) in experiment [6] of 61.5%. For the same molecule, the growth, % of control in experiment [3] was found to be 28.8%. Further, in experiment [4], the cell viability, % of control (lower = more cytotoxic) was 10.6%.
In experiment [1], `CC(C)(C)c1cc(C=C(C#N)C#N)cc(Br)c1O` registered a parasite growth, % of DMSO control of 34.5%. Besides, the parasite growth remaining, % of DMSO control (lower = more inhibition) in experiment [2] was found to be 93.3%. The parasite growth, % of control (lower = inhibition) in experiment [6] turned out to be 37.3%. The same molecule gave a growth, % of control in experiment [3] of 34.7%. Further, the cell viability, % of control (lower = more cytotoxic) in experiment [4] is 12.6%.
Consider `COC1=CC(C)=C[C@@H](C)[C@@H](O)[C@@H](C)CC(C)=CC=C[C@H](OC)[C@H]([C@@H](C)[C@@H](O)[C@H](C)[C@@]2(O)C[C@@H](O)[C@H](C)[C@@H](C(C)C)O2)OC1=O`, for which the parasite growth, % of DMSO control in experiment [1] stood at 6.56%. Also, the parasite growth remaining, % of DMSO control (lower = more inhibition) in experiment [2] is 6.47%. This molecule also returned a growth, % of control in experiment [3] of 8.98%. For the same molecule, in experiment [4], the cell viability, % of control (lower = more cytotoxic) came to 67.2%.
The corresponding values for `COc1cccc2c1[C@]13CCN(CC4CC4)[C@H](C2)[C@]1(OC)CCC(=O)C3` are 98.3%, 102%, 69.1% and 99.3%.
Consider `O=C(NCC1CCOCC1)c1cnc(Nc2ccc(Cl)cc2Cl)nc1C(F)(F)F`, for which the parasite growth, % of DMSO control in experiment [1] stood at 52.4%. Moreover, the parasite growth remaining, % of DMSO control (lower = more inhibition) in experiment [2] came out at 102%. This molecule also registered a growth, % of control in experiment [3] of 49.9%. For the same molecule, in experiment [4], the cell viability, % of control (lower = more cytotoxic) is 7.01%.
The molecule `C[C@]12CCC(=O)C(O)=C1CC[C@@H]1[C@H]3CCC(=O)[C@@]3(C)CC[C@@H]12` showed a parasite growth, % of DMSO control in experiment [1] of 77.1%. For the same molecule, the parasite growth remaining, % of DMSO control (lower = more inhibition) in experiment [2] came to 94.3%. The same molecule registered a parasite growth, % of control (lower = inhibition) in experiment [6] of 71.5%. The same molecule yielded a growth, % of control in experiment [3] of 54.8%. Also, the cell viability, % of control (lower = more cytotoxic) in experiment [4] came out at 78%.
In turn, `CC(C)(O)C=CC(=O)[C@](C)(O)[C@H]1[C@H](O)C[C@]2(C)[C@@H]3CC=C4[C@@H](C=C(O)C(=O)C4(C)C)[C@]3(C)C(=O)C[C@@]12C` yielded a parasite growth, % of DMSO control in experiment [1] of 5.63%. In addition, the parasite growth remaining, % of DMSO control (lower = more inhibition) in experiment [2] worked out at 7.06%. This molecule also showed a growth, % of control in experiment [3] of 7.62%. Further, the cell viability, % of control (lower = more cytotoxic) in experiment [4] is 4.04%.
As to `c1ccc(CCCN2CCN(CCOC(c3ccccc3)c3ccccc3)CC2)cc1`, in experiment [1], the parasite growth, % of DMSO control stood at 9.93%. The parasite growth remaining, % of DMSO control (lower = more inhibition) in experiment [2] came out at 25.6%. This molecule showed a parasite growth, % of control (lower = inhibition) in experiment [6] of 18.7%. Moreover, in experiment [3], the growth, % of control was determined as 19.2%. Besides, the cell viability, % of control (lower = more cytotoxic) in experiment [4] is 8.38%.
In experiment [1], `C=C[C@@H]1CN2CCC1C[C@H]2[C@H](O)c1ccnc2ccccc12` (some centres undefined) yielded a parasite growth, % of DMSO control of 26.8%. In addition, the parasite growth remaining, % of DMSO control (lower = more inhibition) in experiment [2] worked out at 10.8%. For the same molecule, in experiment [3], the growth, % of control turned out to be 21.5%. For the same molecule, in experiment [4], the cell viability, % of control (lower = more cytotoxic) was determined as 14.7%.
As for `C[C@]12CC[C@H](O)CC1=CC[C@H]1[C@H]3CCC(=O)[C@@]3(C)CC[C@@H]12`, the parasite growth, % of DMSO control in experiment [1] stood at 72.2%. The parasite growth remaining, % of DMSO control (lower = more inhibition) in experiment [2] worked out at 97.4%. In experiment [3], this molecule registered a growth, % of control of 98.3%. The cell viability, % of control (lower = more cytotoxic) in experiment [4] amounted to 136%.
As to `CC[C@@H]1[C@@H](C)O[C@@](O)([C@@H](C)[C@H](O)[C@H](C)[C@H]2OC(=O)C=CC=C[C@@H](C)[C@@H]([C@@H](C)[C@@H](O)[C@H](C)[C@@]3(O)C[C@H](O[C@H]4C[C@H](O)[C@H](O)[C@H](C)O4)[C@H](CC)[C@@H](C)O3)OC(=O)C=CC=C[C@@H]2C)C[C@H]1O[C@H]1C[C@H](O)[C@H](O)[C@H](C)O1`, the parasite growth, % of DMSO control in experiment [1] was determined as 49.6%. Further, in experiment [2], the parasite growth remaining, % of DMSO control (lower = more inhibition) was 6.07%. The growth, % of control in experiment [3] turned out to be 47.6%. Besides, the cell viability, % of control (lower = more cytotoxic) in experiment [4] was 11.5%.
`O=S(=O)(F)Cc1ccccc1`: the parasite growth, % of DMSO control in experiment [1] came out at 95.8%. The parasite growth remaining, % of DMSO control (lower = more inhibition) in experiment [2] worked out at 95.2%. In experiment [3], the growth, % of control worked out at 94%. Besides, the cell viability, % of control (lower = more cytotoxic) in experiment [4] was found to be 76.9%.
`COc1ccc(CC2NCCc3cc(OC)c(OC)cc32)cc1OC` (centres undefined) had a parasite growth, % of DMSO control in experiment [1] of 85.9%. Also, the parasite growth remaining, % of DMSO control (lower = more inhibition) in experiment [2] is 85.6%. Also, the growth, % of control in experiment [3] was found to be 90.4%. Moreover, the cell viability, % of control (lower = more cytotoxic) in experiment [4] stood at 150%.
`O=c1[nH]c2ccccc2n1C1CCN(Cc2ccc(-c3[nH]c4cc5ncnc5cc4nc3-c3ccccc3)cc2)CC1` registered a parasite growth, % of DMSO control in experiment [1] of 4.63%. Further, in experiment [2], the parasite growth remaining, % of DMSO control (lower = more inhibition) stood at 6.7%. In experiment [3], the growth, % of control was 4.58%. Moreover, the cell viability, % of control (lower = more cytotoxic) in experiment [4] stood at 4.84%.
